In PubChem BioAssay (NCATS):
Several values for one entry are separate records, joined by “and”; a condition that tells them apart may be missing. Equal values may be shown once. Inconclusive results are not listed. Where a call stands in place of a potency, no number is given. Values without a mark were called inactive. Activity calls are given as the source filed them. Calls follow the shape of the dose curve; as a rule, active = well fitted curve in the direction sought with a large enough effect; inconclusive = small, poorly fitted or top-dose-only effect, or another doubt; inactive = no such curve, though single readings can be large; an effect the other way counts as inactive or inconclusive.

Assays:
[1] = biological target: Cytochrome P450 3A7 (Homo sapiens) (UniProt P24462); assay: Cytochrome P450 family 3 subfamily A member 7 (CYP3A7) small molecule antagonists: luciferase biochemical qHTS assay (AID 1963596); also: nearly all actives have a fitted effect of over 40% in size
Summary of the method: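 Biochemical CYP3A7 activity measured with P450-Glo system: luciferin formed from proluciferin substrate in NADPH-driven reaction (1 h, room temperature) after 10 min compound preincubation. Signal in relative luminescence units.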

[2] = Viability qHTS for spleen associated tyrosine kinase inhibitor (SYKi) naive MV4-11 cells (AID 1963823); also: nearly all actives have a fitted effect of over 40% in size; also: potency is read from the fitted curve at half-maximal effect
Summary of the method: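 SYK inhibitor-naive MV4-11 cells, 500 per well, exposed to compounds for 72 hr at 37 C, 5% CO2. Viability read as CellTiter-Glo luminescence after 10 min at room temperature.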

[3] = Viability qHTS for spleen associated tyrosine kinase inhibitor (SYKi) drug resistant MV4-11 cells (AID 1963824); also: nearly all actives have a fitted effect of over 35% in size; also: potency is read from the fitted curve at half-maximal effect
Summary of the method: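 CellTiter-Glo luminescence, read 10 min after reagent addition, reports viability after a 72 hr compound exposure. Cells are an MV4-11 line made resistant to SYK inhibition, seeded at 500 per well onto compound-containing plates.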

[4] = Cellular viability qHTS for adrenocortical cancer (ACC) cell line SW-13 (AID 1963989); conditions: SW-13 ACC cells viability, CellTiter-Glo, 48 h; activity (max response): stronger effect = lower value; also: nearly all actives have a fitted effect of over 65% in size; also: potency is read from the fitted curve at half-maximal effect;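 as to activity (max response): cells grown in serum-free medium with ITS supplement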
Summary of the method: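 Compound titrations (up to 46 uM final, in DMSO) were applied to SW-13 cells for 48 h at 37C/5% CO2. Reading used CellTiter-Glo after 20 min at room temperature; fitted curves yielded IC50 and efficacy.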

[5] = Cellular viability qHTS for adrenocortical cancer (ACC) cell line NCI-H295R (AID 1963990); also: nearly all actives have a fitted effect of over 60% in size; also: potency is read from the fitted curve at half-maximal effect
Summary of the method: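 Readout: CellTiter-Glo luminescence, 20 min RT. Exposure: 48 h, 37C/5% CO2. Cells: NCI-H295R, ITS-DMEM serum-free. Range: up to 46 uM. Analysis: 4PL fit, IC50 plus efficacy.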

Sequence of Cytochrome P450 3A7 (Homo sapiens) (P24462 whole entry, looked up): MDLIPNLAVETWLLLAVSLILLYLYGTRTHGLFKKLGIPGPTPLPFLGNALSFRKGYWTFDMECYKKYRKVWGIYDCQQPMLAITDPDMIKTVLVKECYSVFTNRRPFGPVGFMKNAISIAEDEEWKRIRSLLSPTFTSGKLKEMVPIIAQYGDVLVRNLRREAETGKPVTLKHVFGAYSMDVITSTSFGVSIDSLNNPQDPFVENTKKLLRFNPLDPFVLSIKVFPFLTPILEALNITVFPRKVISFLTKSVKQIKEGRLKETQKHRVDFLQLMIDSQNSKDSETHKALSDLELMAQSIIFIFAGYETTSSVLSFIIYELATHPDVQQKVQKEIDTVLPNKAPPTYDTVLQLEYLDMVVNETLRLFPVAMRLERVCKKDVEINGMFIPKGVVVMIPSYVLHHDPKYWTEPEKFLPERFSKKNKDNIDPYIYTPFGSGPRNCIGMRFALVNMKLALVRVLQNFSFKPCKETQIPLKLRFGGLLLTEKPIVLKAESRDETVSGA

Row | SMILES | Potency [1] | Potency [2] | Potency [3] | activity (max response) [4] | Potency [5] | Potency [4]
1 | Cn1c(=O)c2[nH]c(Br)nc2n(C)c1=O | inactive | inactive | inactive | -1.12% | inactive | 
2 | CCN(CC)CCNC(=O)c1cc(S(C)(=O)=O)ccc1OC | inactive | inactive | inactive | 12.2% | inactive | 
3 | CC(=O)OCC(COC(C)=O)OC(C)=O | inactive | inactive | inactive | 3.85% | inactive | 
4 | CC(=O)Nc1ccn(C2COC(COC(=O)c3ccccc3)O2)c(=O)n1 (stereo not given) | inactive | 2.31 µM (active) | 1.64 µM (active) | -9.44% | inactive | 
5 | CCS(=O)(=O)c1ccc(OC)c(C(=O)OC)c1 | inactive | inactive | inactive | 10.8% | inactive | 
6 | COCCOCC(OC)OC | inactive | inactive | inactive | 10.1% | inactive | 
7 | C[C@@H](O)[C@H]1C(=O)N2C(C(=O)O)=C([C@H]3CCCO3)S[C@H]12 | inactive | inactive | inactive | 12.4% | inactive | 
8 | O=C(O)/C=C\C(=O)O | inactive | inactive | inactive | 6.23% | inactive | 
9 | CCOC(=O)CN1CCCC1=O | inactive | inactive | inactive | 4.08% | inactive | 
10 | CCC(=O)c1ccc(O)cc1 | inactive | inactive | 7.5 µM (active) | 5.38% | inactive | 
11 | CC(=O)Oc1c(C)c(C)c2c(c1C)CC[C@@](C)(CCC[C@H](C)CCC[C@H](C)CCCC(C)C)O2 | inactive | inactive | inactive | 2.68% | inactive | 
12 | CCn1c(=O)c(-c2ccc(Cl)cc2Cl)cc2cnc(Nc3ccc(N4CCNCC4)c(F)c3)nc21 | inactive | 82 nM (active) and 118 nM (active) | 231 nM (active) and 186 nM (active) | -23.5% | inactive | 
13 | CO[C@]1(NC(=O)CSC(F)F)C(=O)N2C(C(=O)O)=C(CSc3nnnn3CCO)CO[C@H]21 | inactive | inactive | 5.8 µM (active) | -9.56% | inactive | 
14 | Nc1c[n+](N2CCOCC2)no1 | inactive | inactive | inactive | -4.73% | inactive | 
15 | CCN1CCN(c2cc3c(cc2F)c(=O)c(C(=O)O)cn3C2CC2)CC1 | inactive | inactive | inactive | 2.41% | inactive | 
16 | Cc1cccc(C)c1NC(=O)CC12CCCN1CCC2 | inactive | inactive | inactive | 1.71% | inactive | 
17 | CN(C)CCN(Cc1cccs1)c1ccccn1 | inactive | inactive | inactive | 15.3% | inactive | 
18 | CC1(C)OC(=O)Nc2ccc(Br)cc21 | inactive | inactive | inactive | 14.6% | inactive | 
19 | CCCCCCCCCCC(CO)CCCCCCCC (stereo not given) | inactive | inactive | inactive | 0.379% | inactive | 
20 | CN1[C@@H]2CC[C@H]1CC(OC(=O)c1c[nH]c3ccccc13)C2 (stereo not given in full) | inactive | inactive | inactive | -7.55% | inactive | 
21 | COC(=O)c1cccnc1 | inactive | inactive | inactive | 5.78% | inactive | 
22 | CN=C(NC#N)Nc1ccc(C2=NNC(=O)CC2C)cc1 (stereo not given) | inactive | inactive | inactive | -6.43% | inactive | 
23 | CCOc1cc(C(=O)N2CCC(N3CCN(C)CC3)CC2)ccc1Nc1ncc2c(n1)N(C1CCCC1)c1ccccc1C(=O)N2C | inactive | 651 nM (active) and 1.05 µM (active) | 651 nM (active) and 934 nM (active) |  | 17.8 µM (active) | 28.2 µM (active)
24 | CC(=O)c1ccc(S(=O)(=O)NC(=O)NC2CCCCC2)cc1 | inactive | inactive | inactive | 9.54% | inactive | 
25 | Nc1nc(=O)n([C@@H]2O[C@H](CO)[C@@H](O)[C@@H]2F)cc1I | inactive | inactive | inactive | 8.37% | inactive | 
26 | CN1CCOC(c2ccccc2)c2ccccc2C1 (stereo not given) | inactive | inactive | inactive | -0.385% | inactive | 
27 | CC(C(=O)O)c1cccc(Oc2ccccc2)c1 (stereo not given) | inactive | inactive | inactive | 9.95% | inactive | 
28 | CC(O)(P(=O)(O)O)P(=O)(O)O | inactive | inactive | inactive | 14.2% | inactive | 
